Source: PubChem BioAssay
Shown are actives, neighbours in structure and some others; about 4.1% of the full set was active somewhere.
hgDAF12 agonist: H. glycines DAF-12 receptor agonists, primary screen, cell-based, luminescence, HEK293, GAL4 fusion, UAS-luciferase | HEK293 GAL4-hgDAF12 UAS-luciferase reporter, agonist luminescence; normalized to butyrate control | hit rate 1.8% among 370,000 | AID 687014, 2013 | activation, % at 6.8 µM;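 active means activation above a cutoff set at the mean of all screened compounds plus 3 SD, cut at about 10% in these data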;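 further: 0% = DMSO wells and 100% = sodium butyrate wells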
ssDAF-12 act: S. stercoralis DAF-12 nuclear receptor activators, primary screen, cell-based, luminescence, HEK293, GRIP1 co-expression, lit1-tk-luc; HEK293 ssDAF-12/GRIP1 lit1-tk-luc reporter; % of 3 µM dafachronic acid response; activation, % at 6.8 µM; hit rate 1% among 370,000; Nuclear hormone receptor DAF-12 (Strongyloides stercoralis);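 active means activation above the mean over all tested compounds plus 3 SD, cut at about 0.9% in these data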;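 further: 0% = DMSO-only wells and 100% = 3 µM delta7-dafachronic acid wells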
DAX1 inh-1: DAX1 (NR0B1) inhibitors on StAR promoter, primary screen, cell-based, luminescence, SF-1 (NR5A1), full-length DAX-1. HEK293T StAR-luciferase reporter, SF-1/DAX-1 repression relief. hit rate 1.1% among 370,000. inhibition, % at 6.8 µM;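 active means inhibition above the mean over all tested compounds plus 3 SD, cut at about 3.6% in these data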;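 further: 0% = DAX-1 cells with DMSO and 100% = cells lacking DAX-1 with DMSO; higher inhibition means more luminescence from relief of DAX-1 repression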
hcDAF-12 act: H. contortus DAF-12 nuclear receptor activators, primary screen, cell-based, luminescence, HEK293, lit1-tk-luc reporter; hit rate 1.4% among 370,000; activation, % at 6.8 µM; AID 652067, 2013; HEK293 hcDAF-12 lit1-tk-luc reporter; 0% DMSO, 100% Δ7-dafachronic acid;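 active means activation above the mean of all tested compounds plus 3 SD, cut at about 5.5% in these data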;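 further: 100% = response to 3 µM Δ7-dafachronic acid high control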
DAX1 inh-2: DAX1 (NR0B1) inhibitors, primary screen, cell-based, HEK293, Gal4-DAX1, luciferase luminescence. inhibition, % at 6.75 µM. hit rate 0.99% among 340,000. HEK293 Gal4-DAX1 luciferase reporter. Nuclear receptor subfamily 0 group B member 1 (Homo sapiens), P51843. AID 504766, 2011;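 active means inhibition above the mean over all tested compounds plus 3 SD, cut at about 4.2% in these data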;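 further: 0% = DAX1-transfected cells with DMSO and 100% = empty-vector control cells with DMSO; inhibition shows as a rise in luminescence from relieved DAX1 repression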
Target sequence (P51843 207-470 limits assumed): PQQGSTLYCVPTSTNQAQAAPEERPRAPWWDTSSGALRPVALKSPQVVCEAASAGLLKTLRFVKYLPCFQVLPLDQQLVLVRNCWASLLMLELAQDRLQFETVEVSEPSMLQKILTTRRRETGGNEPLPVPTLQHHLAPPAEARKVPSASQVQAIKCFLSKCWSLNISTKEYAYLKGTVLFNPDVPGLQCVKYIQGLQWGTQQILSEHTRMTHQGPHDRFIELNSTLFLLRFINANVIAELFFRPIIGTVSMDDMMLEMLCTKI
LXR ag: LXR agonists, Gal4 luciferase reporter, confirmation, counter-screen for hcDAF-12 agonist project, cell-based, luminescence, HEK293, H. contortus campaign; HEK293 Gal4-LXR tk-luc reporter, 24 h; normalized: DMSO 0%, positive control 100%; shares compounds with hcDAF-12 act; activation, % at 6.8 µM; AID 743027, 2013; 3,400 tested, under 10 active;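 active means mean percent activation of the reporter above a cutoff set as the average over tested compounds plus their standard deviation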
hcDAF12 ag: H. contortus DAF-12 receptor agonists, confirmation, cell-based, luminescence, HEK293, lit1-tk-luc, triplicate; shares compounds with hcDAF-12 act; HEK293 hcDAF-12 lit1-tk-luc reporter; % of Δ7-dafachronic acid response; activation, % at 6.8 µM; hit rate 61% among 3,400;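 active means mean activation across triplicate tests above the threshold derived from the earlier primary screen, cut at about 5.5% in these data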;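 further: 0% = DMSO only wells and 100% = 3 µM Δ7-dafachronic acid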
* hit, by the source's call.

O=C(NCC1CCCO1)c1cccc2ccccc12 (stereo not drawn) was read as hgDAF12 agonist 3, ssDAF-12 act 0, DAX1 inh-1 0, hcDAF-12 act -2 and DAX1 inh-2 2.
`COc1ccc(OCc2cc(C(=O)N(C)C3CCOC3)no2)c(Cl)c1` (stereo not drawn) gave hgDAF12 agonist -2, ssDAF-12 act -1, DAX1 inh-1 -1, hcDAF-12 act -1 and DAX1 inh-2 1.
CCOC(=O)C(=NCC1CCCO1)NNc1cc(Cl)ccc1Cl (stereo not drawn) was read as hgDAF12 agonist 1, ssDAF-12 act -1, DAX1 inh-1 0, hcDAF-12 act 7.5*, DAX1 inh-2 0, LXR ag 0 and hcDAF12 ag 1.
Screening Cc1nn(-c2ccccc2)c2sc(C(=O)N3CCN(S(=O)(=O)c4ccc(Br)s4)CC3)cc12 returned hgDAF12 agonist -1, ssDAF-12 act -1, DAX1 inh-1 2 and hcDAF-12 act 1.
CCOc1cc(C(=O)Nc2cc(C)on2)cc(OCC)c1OCC was read as hgDAF12 agonist -2, ssDAF-12 act -1, DAX1 inh-1 -1, hcDAF-12 act -2 and DAX1 inh-2 -2.
CCOC(=O)Cn1cc(CN2C(C(=O)OC)CN(Cc3ccc(Cl)cc3)CCS2(=O)=O)nn1 (stereo not drawn) was read as hgDAF12 agonist 0, ssDAF-12 act 0, DAX1 inh-1 0 and hcDAF-12 act 0.
For COC[C@@H]1CCCN1c1ccc2c(c1)O[C@@H]1CCN(C1)S2(=O)=O the results were hgDAF12 agonist 2, ssDAF-12 act 0, DAX1 inh-1 0 and hcDAF-12 act -1.
`COC(=O)[C@]12C[C@H](CC(=O)N3CCN(C(=O)c4ccco4)CC3)C(=O)N(Cc3ccco3)C1=C[C@H](C1CCCC1)O[C@@H]2C` gave hgDAF12 agonist -2, ssDAF-12 act -1, DAX1 inh-1 0 and hcDAF-12 act -3.
`Cc1cc(C)c2oc(-c3ccc(C)c(NC(=S)NC(=O)c4cccs4)c3)nc2c1` gave hgDAF12 agonist 7, ssDAF-12 act 1, DAX1 inh-1 0, hcDAF-12 act 7.7*, DAX1 inh-2 4, LXR ag 0 and hcDAF12 ag 4.
Screening O=C(/C=C/Nc1ccccc1C(=O)O)c1cccs1 returned hgDAF12 agonist 3, ssDAF-12 act -1, DAX1 inh-1 1, hcDAF-12 act 8.4*, DAX1 inh-2 0, LXR ag 0 and hcDAF12 ag 3.
For Cc1ccc(Nc2nnc(SCC(=O)NCCN3C(=O)CSC3=O)s2)cc1C the results were hgDAF12 agonist 11*, ssDAF-12 act -1, DAX1 inh-1 2, hcDAF-12 act 12*, DAX1 inh-2 0, LXR ag 0 and hcDAF12 ag 3.
O=C(Nc1ccccc1Cl)c1ccc(-c2ccccn2)s1 was read as hgDAF12 agonist 11*, ssDAF-12 act 0, DAX1 inh-1 2, hcDAF-12 act 8.7*, DAX1 inh-2 5.0*, LXR ag 1 and hcDAF12 ag 3.
For COc1ccc(NC(=O)c2ccc3ccccc3n2)cc1S(=O)(=O)N1CCCCC1 the results were hgDAF12 agonist 5, ssDAF-12 act 0, DAX1 inh-1 2, hcDAF-12 act 8.9*, DAX1 inh-2 1, LXR ag 0 and hcDAF12 ag 4.
